Data published in the supplement of paper PMC6555819.

Key:
Experiment in all cases: PBM binding z-score (relative to random genomic background probes); higher = stronger binding; sequences stand for … in GC…GCGATTGACAGCGTAGAATGAAGG
[1] = system: FXR:RXRa (NR concentration 270 nM, RXRa partner concentration 90 nM)
In short: (§1)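 Each nuclear receptor dimer, without ligand, was incubated for 1 h on custom Agilent 4×180K protein-binding microarrays. Binding was detected with antibodies against each partner (one per run), and scanned fluorescence was regression-normalized. The binding z-scores are referenced to random human genomic background probes.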

[2] = system: LXRa:RXRa (NR concentration 270 nM, RXRa partner concentration 90 nM)
In short: as §1

[3] = system: LXRa homodimer (NR concentration 270 nM)
In short: as §1

[4] = system: LXRb:RXRa (NR concentration 270 nM, RXRa partner concentration 90 nM)
In short: as §1

[5] = system: LXRb homodimer (NR concentration 270 nM)
In short: as §1

[6] = system: PPARa:RXRa (NR concentration 270 nM, RXRa partner concentration 90 nM)
In short: as §1

[7] = system: PPARg:RXRa (NR concentration 180 nM, RXRa partner concentration 90 nM)
In short: as §1

[8] = system: PPARg:RXRa 270nM:90nM, anti-RXR (NR concentration 270 nM, RXRa partner concentration 90 nM)
In short: as §1

[9] = system: PPARg:RXRa 30nM:10nM, anti-RXR (NR concentration 30 nM, RXRa partner concentration 10 nM)
In short: as §1

[10] = system: PPARg:RXRa 90nM:30nM, anti-RXR (NR concentration 90 nM, RXRa partner concentration 30 nM)
In short: as §1

[11] = system: PPARg:RXRa DBDmut IVT, anti-RXR (DBD mutation: RXRa K156A/R161A, NR concentration 270 nM, RXRa partner concentration 90 nM)
In short: as §1

[12] = system: PPARg:RXRa IVT, anti-PPARg (NR concentration 270 nM, RXRa partner concentration 90 nM)
In short: as §1

[13] = system: PPARg DBDmut:RXRa IVT, anti-PPARg (DBD mutation: PPARg1 K132A/R137A, NR concentration 270 nM, RXRa partner concentration 90 nM)
In short: as §1

[14] = system: PPARg DBDmut IVT, anti-PPARg (DBD mutation: PPARg1 K132A/R137A, NR concentration 270 nM)
In short: as §1

[15] = system: PPARg homodimer (NR concentration 180 nM)
In short: as §1

[16] = system: PXR:RXRa (NR concentration 270 nM, RXRa partner concentration 90 nM)
In short: as §1

[17] = system: PXR homodimer (NR concentration 270 nM)
In short: as §1

[18] = system: RARa:RXR (NR concentration 270 nM, RXRa partner concentration 90 nM)
In short: as §1

[19] = system: RARa homodimer (NR concentration 270 nM)
In short: as §1

[20] = system: RARb:RXRa (NR concentration 270 nM, RXRa partner concentration 90 nM)
In short: as §1

Sequence | PBM binding z-score [1] | PBM binding z-score [2] | PBM binding z-score [3] | PBM binding z-score [4] | PBM binding z-score [5] | PBM binding z-score [6] | PBM binding z-score [7] | PBM binding z-score [8] | PBM binding z-score [9] | PBM binding z-score [10] | PBM binding z-score [11] | PBM binding z-score [12] | PBM binding z-score [13] | PBM binding z-score [14] | PBM binding z-score [15] | PBM binding z-score [16] | PBM binding z-score [17] | PBM binding z-score [18] | PBM binding z-score [19] | PBM binding z-score [20]
CTACCAAGGTGAACAAGGTCGTTGGTTACTATTC | 1.39 | 1.4 | 0.281 | 1.71 | -0.365 | 2.45 | 0.875 | 1.37 | -0.194 | 0.758 | 1.96 | 2.45 | 0.303 | -0.188 | 0.751 | 2.75 | 2.32 | 2.28 | 0.473 | 2.14
CTCGAACGGTCGTGCTCAGGTGAGTATACCAAAC | -0.183 | -0.208 | -0.21 | -0.274 | -0.517 | -0.309 | -0.285 | -0.662 | -0.759 | -1.01 | 0.143 | -0.0947 | -0.8 | -0.726 | 0.0744 | -0.455 | -0.32 | -0.252 | -0.56 | 0.781
ACTATTAATTGACTTAGGGCAACCGATACGACGC | 0.0871 | 0.356 | 1.02 | 0.353 | 1.25 | 0.0941 | 1.05 | 0.505 | 0.559 | 0.814 | 0.595 | 0.509 | 0.998 | 1.47 | 1.74 | 0.334 | 1.65 | 0.245 | 2.46 | 0.883
CATACAAGGTCAGCTAGGCCAGAGTAGGGACGGC | 5.48 | 4.64 | 0.878 | 2.65 | 0.921 | 4.45 | 3.65 | 3.36 | 0.947 | 2.45 | 2.49 | 3.08 | 1.69 | 1.12 | 2.33 | 2.51 | 0.612 | 3.43 | 1.39 | 4.89
CGTAGCAGGCCAGGGTCACTCAAGCATTTCGCTT | 2.18 | 1.78 | -0.329 | 2.14 | -1.14 | 2.89 | 0.663 | 1.49 | -0.228 | 0.716 | 0.638 | 1.11 | -0.725 | -1.16 | 0.494 | 2.28 | -0.189 | 2.69 | -0.182 | 2.66
TCGAGTAGATTAGGGGCATTCAGAATGGCGTCGA | -0.41 | -0.292 | -0.833 | 0.457 | -0.772 | 0.269 | -0.0813 | 0.334 | 0.917 | 0.699 | 0.671 | -0.44 | -1.09 | -1.25 | -0.958 | 0.158 | -0.306 | -0.0495 | -1.16 | 0.182
CCGACTGGGGCATAAGGTTACCAGAAGCCAGCCC | 0.432 | 1.72 | -0.288 | 0.864 | -1.26 | 2 | 2.27 | 3.48 | 1.75 | 2.93 | 3.11 | 3.13 | -1.29 | -1.2 | 0.743 | 0.265 | -0.64 | 1.84 | -0.798 | 1.78
